Source: PubChem BioAssay AID893 (National Center for Advancing Translational Sciences (NCATS), 2007)
About 5,700 (7.6%) of roughly 75,000 compounds were called active. Not shown: some 7% with an inconclusive outcome. For the sample, actives were picked, then their nearest neighbours and some compounds at random. Unmarked numbers belong to inactive results. Calls come from the whole dose curve; as a rule, active = well fitted inhibition curve with a large enough effect; inconclusive = small, poorly fitted or top-dose-only effect; inactive = no such curve, though single readings can be large or run the other way.

biological target: 3-hydroxyacyl-CoA dehydrogenase type-2 (Homo sapiens) (UniProt Q99714); test: qHTS Assay for Inhibitors of HSD17B4, hydroxysteroid (17-beta) dehydrogenase 4; conditions: recombinant HSD17B10, NADH fluorescence kinetic; series mostly up to 57.1 µM; activity change, negative = inhibition: at the top concentration;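 note: the protocol describes HADH2 (HSD17B10) and not the HSD17B4 of the title; nearly all actives have a fitted effect of over 70% in size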
Method in brief: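 Enzyme plus compound, 15 min room temperature; substrate mix added (NAD+ 1 mM, beta-hydroxybutyryl-CoA 90 uM final); plates read kinetically for NADH fluorescence. HADH2 was His-tagged, E. coli-derived, 20 nM.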
% is set by controls: 0 for no effect and ±100 for the full control effect; potency is the fitted concentration of half-maximal effect.

| Structure (SMILES) | activity change, negative = inhibition | Potency |
| --- | --- | --- |
| COc1ccc(C2CC(=O)C=C(NCC3CCCO3)C2)cc1 (stereo not drawn) | -5.32% | – |
| O=c1c(-c2ccc(F)c(F)c2)nc2cncnc2n1-c1ccccc1 | -28% | – |
| Cn1nc(-c2ccc(Cl)cc2)c2cc(C(=O)NCc3ccco3)sc21 | – | 31.6 µM (active) |
| COc1ccc2c(c1OC)C(=O)N(c1ncn[nH]1)C2 | – | 31.6 µM (active) |
| N#CC1=C(N)Oc2cc(O)ccc2C1C1CCCCC1 (stereo not drawn) | -8.01% | – |
| CC1(C)C(=O)C2(CCCCC2)C(=O)OC1c1cccs1 (stereo not drawn) | 3.06% | – |
| BrC1C(Br)C(Br)C(Br)C(Br)C1Br (stereo not drawn) | -23.1% | – |
| COc1ccc(F)cc1S(=O)(=O)Nc1ccc2c(c1)OCO2 | -14.2% | – |
| CSc1cccc(NC(=O)CSc2ccccc2)c1 | -27.3% | – |
| O=C(OCC(=O)c1cccs1)C1=COCCO1 | 8.65% | – |
| COc1cccc(N2CCN(C3CC(=O)N(c4ccc(Cl)cc4)C3=O)CC2)c1 (stereo not drawn) | -12.5% | – |
| CCOC(=O)CNC(=O)CSc1nnc(-c2cccc(OC)c2)n1CC | -1.53% | – |
| CCOC(=O)CCCNC(=O)CN1C(=O)NC(CCc2ccccc2)C1=O (stereo not drawn) | 5.32% | – |
| CCC(C)(C(=O)NC1CCCC1)N(C(=O)CNC(C)=O)c1ccc(C)cc1 (stereo not drawn) | -3.05% | – |
| CCCc1[nH]nc2c1C(C1CC=CCC1)C(C#N)=C(N)O2 (stereo not drawn) | -17.4% | – |
| O=C1c2ccccc2-c2ncnc3c(N4CCOCC4)cc(N4CCOCC4)c1c23 | 0.627% | – |
| Cc1ccc(C(=O)NCCNS(=O)(=O)c2ccccc2)cc1 | 7.56% | – |
| COC(=O)[C@H](C)[C@H]1C[C@]1(C)[C@H](NC(=O)OCc1ccccc1)c1ccccc1 | -4.85% | – |
| Cc1cc(C)nc(NC(=O)Nc2ccccc2C(F)(F)F)n1 | -1.71% | – |
| Cc1ccc(Br)cc1 | 2.4% | – |
| O=C1OC(C(O)CO)C(O)=C1O (stereo not drawn) | 7.41% | – |
| COC(=O)c1ccc(N(CC(=O)NC2CCCC2)C(=O)CNC(=O)c2ccco2)cc1 | 3.14% | – |
| Nc1cc(=O)nc(SCc2ccccc2)n1Cc1ccco1 | -1.73% | – |

| Structure (SMILES) | activity change, negative = inhibition | Potency |
| --- | --- | --- |
| CCOc1ccc(S(=O)(=O)n2ccnc2)c2ccccc12 | -4.92% | – |
| C[C@H]1O[C@@H](CC(=O)O)Cc2c1c(O)c1c(O)cc(-c3cc(=O)c4c(=O)c5c(c(=O)c=4c3=O)C[C@H](CC(=O)O)O[C@@H]5C)c(O)c1c2O | – | 3.98 µM (active) |
| N=c1c2c3c(sc2ncn1CCCN1CCOCC1)CCCCC3 | 5.59% | – |
| CC1(C)C=CC(=O)[C@]2(C)C1CC(=O)[C@]1(C)C2CC[C@@]2(C)C(c3ccoc3)OC(=O)C3OC321 (stereo partly drawn) | 0.345% | – |
| COCCNC(=O)COc1ccc(C)c(C)c1 | 9.62% | – |
| Cc1cc(NCc2ccco2)n2c(nc3ccccc32)c1C#N | – | 3.16 µM (active) |
| FC(F)(F)c1cc(-c2cccs2)nc(NCc2ccco2)n1 | – | 31.6 µM (active) |
| COC(=O)[C@@H]1C[C@@]2(O)[C@@H](O)[C@@H](O)[C@@H](O)C[C@H]2N1Cc1ccc(C)s1 | 15% | – |
| COc1ccc(N)c(OC)c1 | 3.29% | – |
| COc1ccc(Cl)cc1NC(=O)c1oc(C)nc1C | -17.1% | – |
| CC1CCCN(Cc2nc3c(c(=O)n(C)c(=O)n3C)n2CC(=O)c2ccccc2)C1 (stereo not drawn) | -10.4% | – |
| CCOC(=O)C1C(=O)C=C(c2ccc(OC)cc2)CC1c1ccco1 (stereo not drawn) | – | 20 µM (active) |
| Oc1ccc(-c2csc(Nc3cccnc3)n2)cc1 | 3.13% | – |
| COc1ccccc1-c1nc(N2CCN(C)CC2)c2ccccc2n1 | 1.29% | – |
| C=CCN1C(=O)C(O)(CC(=O)c2ccc(Cl)cc2)c2ccccc21 (stereo not drawn) | -9.85% | – |
| O=S(=O)(c1ccccc1)N1CCC2(CC1)CN(Cc1nccs1)C2 | 6.63% | – |
| CCC1(C)CC(=O)NC1=O (stereo not drawn) | -1.08% | – |
| NC1(C(=O)OCc2ccccc2)CCCC1 | -22.7% [at 11.4 µM] | – |
| O=C(NCc1ccccc1)[C@H]1C[C@@H]1[C@H](NP(=O)(c1ccccc1)c1ccccc1)c1ccccc1 | 6.99% | – |
| Cc1ccc(CNC(=O)C2CCCN(S(C)(=O)=O)C2)cc1 (stereo not drawn) | 6.68% | – |
| C#CCCCCCCCCCCCCCCCC(=O)O | – | 15.8 µM (active) |
| O=C(NCc1ccc(Cl)cc1)c1cc2c(nc3sccn32)s1 | – | 20 µM (active) |
| O=c1c(-c2ccccc2)coc2c(CN3CCOCC3)c(O)ccc12 | – | 31.6 µM (active) |

| Structure (SMILES) | activity change, negative = inhibition | Potency |
| --- | --- | --- |
| C[C@@H]1O[C@@H](OC[C@H]2O[C@@H](Oc3c(-c4cccc(O)c4O)oc4cc(O)cc(O)c4c3=O)[C@H](O)[C@@H](O)[C@@H]2O)[C@H](O)[C@H](O)[C@H]1O | -17.4% | – |
| CN(C)CCSS(=O)(=O)O | 8.4% [at 11.4 µM] | – |
| O=C(c1ccccc1-c1ccccc1)N1CCOCC1 | 8.37% | – |
| O=C(CCSCCc1ccccn1)Nc1nccs1 | -2.41% | – |
| O=C(Nc1ccc(-c2nnc(-c3ccccc3)o2)cc1)C1CCCO1 (stereo not drawn) | – | 20 µM (active) |
| COc1ccccc1N1CCN(C(=O)c2cc3c(-c4ccc(Cl)cc4)nn(C)c3s2)CC1 | -6.74% | – |
| Cn1c(=O)n(C)c(=O)n(CC(=O)N2CCCCC2)c1=O | 6.19% | – |
| O=C(O)C1CCN(c2ncnc3ccc(-c4ccccc4C(F)(F)F)cc23)CC1 | -0.266% | – |
| CCOC(=O)c1ccccc1NC(=O)CC1Nc2ccccc2NC1=O (stereo not drawn) | 0.318% | – |
| CNC(=O)C1(C)C=CC2(CCCCC2)N1C(C)=O (stereo not drawn) | 5.61% | – |
| CO[C@H]1COC(=O)[C@@H](OCc2ccccc2)/C=C\[C@H](C)[C@@H](OC)COC(=O)[C@H](OCc2ccccc2)/C=C\[C@@H]1C | -0.999% [at 11.4 µM] | – |
| CCCOC(=O)Cc1c(O)c2ccccc2[nH]c1=O | – | 31.6 µM (active) |
| COC(=O)CC1C(C)(C)C(OC(C)=O)C2CC3=C4CC(=O)OC(c5ccoc5)[C@]4(C)CCC3[C@@]1(C)C2=O (stereo partly drawn) | -4.16% | – |
| CC12CN3CC(C)(CN(C1)C3c1ccc(Cl)cc1Cl)C2=O (stereo not drawn) | 4.79% | – |
| C=CCSc1nc2c(c(=O)[nH]1)C(C(C)C)C(C#N)=C(N)O2 (stereo not drawn) | 3.83% | – |
| CC1=C2C(=O)OC(c3ccoc3)C2(C)CCC1 (stereo not drawn) | 0.438% | – |
| Cc1noc(/C=C/N(C)C)c1S(=O)(=O)N1CCCC(C(=O)NCc2ccco2)C1 (stereo not drawn) | -2.89% | – |
| COC(=O)C1=CN(C)C=C(C(=O)OC)C1c1ccc(Cl)cc1Cl | – | 31.6 µM (active) |
| Cc1c(O)cc(O)c2c(=O)c(-c3ccc(O)cc3)coc12 | 1.02% | – |
| O=C(O)C1C2C=CC(C2)C1C(=O)N1CCN(CCO)CC1 (stereo not drawn) | 12.8% | – |
| CCOC(=O)N1CCN(C(=O)c2n[nH]c(=O)c3ccccc23)CC1 | 0.0442% | – |
| COCCn1c(=O)c(-c2ccccc2)nc2cnc(N3CCOCC3)nc21 | – | 20 µM (active) |
